TIM10 inh = inhibits growth of TIM10 yeast strain; S. cerevisiae TIM10 strain growth, BacTiter-Glo luminescence, 24 h; inhibition, % at 10 µM; 330,000 compounds, 1.4% hits; AID 463195;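 active means inhibition of 40% or more at the single tested concentration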;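 further: wild-type TIM10 isogenic control strain grown at permissive 25 °C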
CR mimetic SO = lowers age-related superoxide in aged yeast cells. superoxide response (% of plate mean), % at 10 µM. 330,000 compounds, 0.18% hits. S. cerevisiae aged cells, superoxide DHE fluorescence; stronger effect = lower value;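 active means superoxide response under a set limit, about three screen SD below normal, cut at about 65% in these data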;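 further: yeast aged for seven days with compound at 30 °C before DHE staining; 100% = average MFI of all compound-treated wells on the plate with controls excluded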
tim23-1 inh = growth inhibitors of tim23-1 mutant yeast | S. cerevisiae tim23-1 growth, BacTiter-Glo luminescence, 24 h | inhibition, % at 20 µM | 330,000 compounds, 1.3% hits;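 active means growth inhibition of the mutant yeast at or above 50%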;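 further: temperature-sensitive mutant grown at 25 °C; plate controls were DMSO-treated mutant yeast for no effect and medium wells lacking yeast for full effect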
tim10-1 inh = growth inhibitors of tim10-1 mutant yeast. S. cerevisiae tim10-1 ts strain growth, BacTiter-Glo, 24 h. inhibition, % at 20 µM. 330,000 compounds, 2.2% hits. AID 463190;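 active means inhibition of at least 40%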;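 further: mutant grown at 25 °C; 0% = DMSO wells with yeast and 100% = wells holding no yeast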
NLRP3 yeast inh = blocks the NALP3 inflammasome reconstituted in yeast. Yeast reconstituted NLRP3/ASC/caspase-1, beta-gal luminescence, 24 h. inhibition, % at 10 µM. 330,000 compounds, 0.39% hits. AID 2825;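 active means inhibition of 50% or more; inactive means inhibition below 50%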;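 further: plate controls were induced DMSO wells for no effect and uninduced yeast grown without galactose for full effect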
tim10-1 conf = confirmation of tim10-1 mutant yeast growth inhibitors; AID 463213; inhibition, % at 20 µM; 7,400 compounds, 56% hits; shares compounds with tim10-1 inh; S. cerevisiae tim10-1 ts strain growth, BacTiter-Glo, 24 h;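 active means inhibition of yeast growth at or above a set limit in either of two repeat tests at 20 µM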;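 further: tim10-1 mutant grown at permissive 25 °C to find synthetic lethal compounds; 0% = DMSO yeast wells and 100% = medium wells without yeast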
* = called active by the depositor; / = not tested or not shown. Shown are actives, neighbours in structure and some others; about 3.8% of the full set was active somewhere.

SMILES	TIM10 inh	CR mimetic SO	tim23-1 inh	tim10-1 inh	NLRP3 yeast inh	tim10-1 conf
CCOc1ccc(CCNC(=O)C(C)N2C(=O)CC(C)(C)Sc3ccccc32)cc1 (stereo unspecified)	12	96	39	42*	-5	25
CCOC(=O)CN1C(c2ccc(O)cc2)Nc2ccc(Br)cc2C1c1ccccc1 (stereo unspecified)	32	100	44	46*	1	18
O=c1c2cn[nH]c2nc(SCc2cc(=O)n3cc(Br)ccc3n2)n1-c1ccc(Br)cc1	11	112	1	16	3	/
CN(Cc1ccc(Cl)cc1)C(=O)COC(=O)CSc1ccc([N+](=O)[O-])cc1	3	82	35	33	15	/
CC(C)CCN(CCC(C)C)CC(O)Cn1c2ccccc2c(=O)c2ccccc21 (stereo unspecified)	23	106	0	2	14	/
C/C(=N/NC(=O)c1cc2ccccc2cc1O)C1C(=O)c2ccccc2C1=O	20	97	27	47*	13	32*
Cc1cccc(N2CCN(C(=O)c3ccc(CS(=O)Cc4ccc(Cl)cc4)o3)CC2)c1C (stereo unspecified)	24	124	38	54*	11	7
COc1ccc2c(c1)C1C=CCC1C(c1cc3c(cc1Br)OCO3)N2 (stereo unspecified)	29	112	28	51*	9	38*
CN(C)c1ccc(/C=C(\C#N)C(=O)NCc2ccco2)cc1	15	100	11	4	0	/
O=C(COC(=O)c1c[nH]c2ccccc12)Nc1ccc([N+](=O)[O-])cc1	9	94	14	-4	14	/
C=C1CCC[C@]2(C)C[C@H]3OC(=O)C(CN4CCCCC4CO)[C@H]3CC12 (stereo partly specified)	26	97	46	48*	-81	37*
CC[n+]1c(/C=C2/C=C(C)CC(C)(C)C2)sc2ccc(OC)cc21	34	101	30	29	15	/
Cc1cc(SCC(=O)N/N=C/c2ccco2)nc2ccccc12	3	91	28	40*	6	15
CCc1ccccc1N(CC)C(=O)C1CCN(c2ncnc3c2nc2n3CCCCC2)CC1	17	92	33	42*	12	10
O=C(NCc1ccc(Cl)cc1)C1CC(O)CN1S(=O)(=O)c1ccc(Cl)cc1 (stereo unspecified)	9	96	24	12	7	/
CCCCCCSc1ccc([C@H]2N[C@@](C)(C(=O)OC)[C@H]3C(=O)N(C)C(=O)[C@@H]23)cc1	29	/	38	44*	18	35*
CC(NC(=O)c1cccc(Cl)c1)C1CC2CCC1C2 (stereo unspecified)	19	109	38	45*	4	35*
COc1ccc(Nc2nc(N)c(C(=O)c3ccc(OC)cc3)s2)cc1	20	103	37	44*	16	0
Cc1ccc(-c2nc(CS(=O)CC(=O)NCc3ccc4c(c3)OCO4)c(C)o2)cc1 (stereo unspecified)	5	92	16	16	-12	/
Cc1ccc(OC(C)C(=O)N=Nc2c(O)[nH]c3ccc([N+](=O)[O-])cc23)cc1 (stereo unspecified)	19	167	-1	44*	-2	15
CCOC(=O)C1CCCN(C2=NC(=O)/C(=C/c3ccc(O)c(OCC)c3)S2)C1 (stereo unspecified)	28	104	40	46*	8	26
O=c1cc(Cn2ccnc2)c2cc(O)ccc2o1	-11	107	12	13	11	/
Cc1cccc(NC(=O)CC2SC(=O)N(c3ccccc3)C2=O)c1 (stereo unspecified)	35	113	43	43*	27	37*
Fc1c(F)c(C(F)(F)F)c(F)c(F)c1N/N=C\c1cccs1	37	88	43	47*	8	69*
CCc1noc(C)c1C(=O)N1CCCSC1=Nc1ccccc1C(C)C	16	100	38	34	17	/
SMILES	TIM10 inh	CR mimetic SO	tim23-1 inh	tim10-1 inh	NLRP3 yeast inh	tim10-1 conf
CC(Sc1nnc(NC2CCCCC2)s1)C(=O)Nc1ccc2c(c1)C(=O)c1ccccc1C2=O (stereo unspecified)	17	126	23	42*	24	19
O=C(N/N=C/c1ccc([N+](=O)[O-])o1)C(O)c1ccccc1 (stereo unspecified)	3	128	6	-8	7	/
O=[N+]([O-])c1ccccc1S(=O)(=O)Nc1ccc(S(=O)(=O)N2CCCC2)cc1	-7	104	-6	-9	10	/
O=C(c1ccc2ncsc2c1)N1CCN(c2cccc(C(F)(F)F)c2)CC1	38	/	50	58*	-37	39*
OCCN1CCN(CCCN2c3ccccc3Sc3ccc(C(F)(F)F)cc32)CC1	20	112	6	42*	35	30*
CCCCn1c(N)c(N(CCOC)C(=O)COC(=O)CCOc2ccccc2)c(=O)[nH]c1=O	2	111	-5	-6	5	/
Nc1nc(N2CCN(C/C=C/c3ccccc3)CC2)nc2ccccc12	-24	98	-44	-19	29	/
O=C(C1CCCO1)N1N=C(c2ccc(Br)cc2)CC1c1ccco1 (stereo unspecified)	27	87	39	37	22	/
CC(C)=CCC1=C(OCC(=O)O)C(=O)c2ccccc2C1=O	34	125	49	52*	-12	44*
CCOc1ccc(N2C(=O)CC(N3CCN(c4ccc(Cl)cc4)CC3)C2=O)cc1 (stereo unspecified)	2	105	16	45*	17	24
C=C1CCC[C@]2(C)C[C@H]3OC(=O)C(CNC(C)CC)[C@H]3CC12 (stereo partly specified)	30	97	31	43*	1	37*
O=C(N=C1SCC(=O)N1c1ccccc1Cl)c1ccco1	24	139	13	30	-5	/
CCOC(=O)CN1C(=O)Nc2ccc(Br)cc2C1c1ccccc1 (stereo unspecified)	23	105	10	20	-3	/
Cc1cccc(NC(=O)/C(C#N)=C\c2ccc(C(=O)O)cc2)c1	2	99	0	0	4	/
Cc1sc2nc(CSC(C)C(=O)N3CCOCC3)[nH]c(=O)c2c1C (stereo unspecified)	5	83	-14	-2	-1	/
CCn1c(-c2cc(-c3cc(C)ccc3C)nc3ccccc23)n[nH]c1=S	1	97	26	13	0	/
NC(=O)CSc1nc2sc3c(c2c2ncnn12)CCCC3	27	114	33	42*	12	34*
Nc1nc(Nc2ccccc2)nc2ccccc12	28	107	13	42*	25	38*
CCc1ccccc1OCC(=O)Nc1nc(-c2cccnc2)cs1	7	110	29	40	16	29
O=C(COC(=O)c1ncc(Cl)c(Cl)c1Cl)NC1CCCCCC1	11	83	30	43*	-1	19
c1coc(C2Nc3cccc4cccc(c34)N2)c1	38	88	45	41*	12	35*
O=S(=O)(Nc1c(O)ccc2ccccc12)c1cccc2ccccc12	27	110	37	44*	0	32
COc1cc(C#N)c(NC(=S)N2CCOCC2)cc1OC	2	101	-12	5	9	/
Cc1ccsc1/C=N/NC(=O)c1ccc2ccccc2c1	-19	104	26	-22	19	/
Cc1ccnc(NC(=O)CCC(=O)N(CC(=O)NC(C)(C)C)Cc2ccc3c(c2)OCO3)c1	0	78	19	8	12	/
